Values without a mark were called inactive. The rule behind the calls is not given here.

In the assay the target is Pantothenate synthetase (Mycobacterium tuberculosis (strain ATCC 25618 / H37Rv)) (UniProt P9WIL5). Briefly: Recombinant Mtb pantothenate synthetase (PanC) inhibitors, coupled enzyme, confirmatory (AID 375).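 Note: 0% = full reaction with vehicle and 100% = no enzyme background.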 To be noted: coupled enzyme assay; at 10 µM, hits give high values.
Chain of Pantothenate synthetase (Mycobacterium tuberculosis (strain ATCC 25618 / H37Rv)) (P9WIL5 whole entry, looked up): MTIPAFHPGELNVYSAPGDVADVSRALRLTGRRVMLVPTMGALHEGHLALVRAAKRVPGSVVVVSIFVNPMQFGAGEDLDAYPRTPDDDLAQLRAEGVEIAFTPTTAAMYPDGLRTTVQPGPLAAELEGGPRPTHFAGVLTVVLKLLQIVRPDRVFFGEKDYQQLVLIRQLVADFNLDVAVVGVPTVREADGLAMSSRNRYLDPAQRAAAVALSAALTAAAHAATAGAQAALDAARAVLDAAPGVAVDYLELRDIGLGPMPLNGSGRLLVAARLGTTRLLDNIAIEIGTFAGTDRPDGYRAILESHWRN
Usually inhibition stands for the percentage by which the read-out fell short of the control. For `CN(CCCC(=O)Nc1ccncc1)S(=O)(=O)c1ccc(Cl)cc1`, the inhibition is 3%. Consider `COC(=O)c1ccccc1NC(=O)c1ccc(COc2ccccc2)o1`, for which the inhibition was 0%.

Consider `COC(=O)C(NC(C)=O)(Nc1ccccn1)C(F)(F)F` (stereo not drawn), for which the inhibition is 1%. Next, `COc1ccccc1-c1nnc(NC(=O)c2ccc(S(=O)(=O)N(C)Cc3ccccc3)cc2)o1`: 0%; `CN1CCN(S(=O)(=O)c2ccc(Sc3nnc(-c4cccs4)n3-c3ccccc3)nc2)CC1`: 3%; `CCOC(=O)C1CCN(C(=O)CN(c2ccc(Cl)c(C(F)(F)F)c2)S(C)(=O)=O)CC1`: 4%. As for `NCC(O)COc1ccc2c(c1)OCO2` (stereo not drawn), the inhibition is 0%. Next, `O=C(NCc1cccnc1)c1cccc(C(F)(F)F)c1`: 1%; `CCCCOc1ccc(C(=O)N2CCC(C)CC2)cc1`: 0%. With `COc1ccc(C2CC(c3ccc(Cl)cc3Cl)Nc3nc(N)nn32)cc1` (stereo not drawn), the inhibition is 0%.

Turning to `Nc1nonc1C(=O)NCCNCc1cc(Br)ccc1OCc1ccccc1F`, the inhibition is 0%. As for `COC(=O)c1[nH]c(C)c(/C(O)=C2\C(=O)C(=O)N(CCN3CCOCC3)C2c2cccs2)c1C` (stereo not drawn), the figure is 4%; as for `Cc1ccc(Cn2c(C)nc3c(c2=O)c2nc4ccccc4nc2n3Cc2ccco2)cc1`, 0%. Next, `Cc1ccc(S(=O)(=O)N2CCN(C(=O)CN3C(=O)NC4(CCOc5ccccc54)C3=O)CC2)cc1` (stereo not drawn): 2%; `CCOc1cc(C2NC(=O)N(C)C(C)=C2C(=O)OC)cc(Br)c1O` (stereo not drawn): 0%; `O=C(O)C1CC(=O)N(c2ccc(OCc3c(F)cccc3Cl)cc2)C1` (stereo not drawn): 2%.

Consider `c1ccc2c3nnc4n(c-3nc2c1)CCCS4`, for which the inhibition is 1%. As for `CCOC(=O)C1CCN(C(=O)COc2ccc(Cl)cc2Cl)CC1`, the figure is 0%; as for `COCCCNC(=O)C1CCN(C(=O)Nc2ccc(Cl)cc2)CC1`, 0%. As for `O=C(NCCCN1CCOCC1)C1CC(=O)N(CCc2ccccc2)C1` (stereo not drawn), the figure is 4%; as for `COc1ccccc1Nc1nc2ccccc2[nH]1`, 0%; as for `CCN(CC)S(=O)(=O)c1ccc(NC(=O)CN(c2cccc(F)c2)S(C)(=O)=O)cc1`, 3%. As for `NC(=O)COC(=O)CNC(=O)c1ccc(Cl)cc1`, the figure is 0%.

Values taken from PubChem BioAssay.
